{
  "source": "paper PMC11006913",
  "assay_in_all_cases": "PBM; 200 nM protein, PBS",
  "details_in_all_cases": "dsDNA, one strand shown",
  "key": {"NKX2-6 [1]": {"biological_target": "T1, NKX2-6 (Homo sapiens, UniProt A6NCS4 118-204)", "T1 sequence": "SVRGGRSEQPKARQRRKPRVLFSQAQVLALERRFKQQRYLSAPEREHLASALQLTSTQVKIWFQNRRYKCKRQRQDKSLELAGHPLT"}, "NKX2-6 [2]": {"biological_target": "T2, NKX2-6 (Homo sapiens, UniProt A6NCS4 118-204, F151L)", "T2 sequence": "T1 sequence with F34L"}, "PAX4 [3]": {"biological_target": "T3, PAX4 (Homo sapiens, UniProt O43316 9-242, R200Q)", "T3 sequence": "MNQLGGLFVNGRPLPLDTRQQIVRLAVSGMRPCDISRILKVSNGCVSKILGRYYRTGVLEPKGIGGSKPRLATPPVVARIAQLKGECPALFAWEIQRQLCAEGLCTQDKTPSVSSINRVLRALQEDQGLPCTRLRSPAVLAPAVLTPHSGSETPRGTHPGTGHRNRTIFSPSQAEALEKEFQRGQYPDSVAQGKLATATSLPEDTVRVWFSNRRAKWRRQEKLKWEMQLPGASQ"}, "PAX4 [4]": {"biological_target": "T4, PAX4 (Homo sapiens, UniProt O43316 9-242, F177Y)", "T4 sequence": "T3 sequence with F169Y, Q192R"}, "NKX3-2 [5]": {"biological_target": "NKX3-2 (Homo sapiens, UniProt P78367 192-278, P234S)", "sequence (P78367 192-278 P234S)": "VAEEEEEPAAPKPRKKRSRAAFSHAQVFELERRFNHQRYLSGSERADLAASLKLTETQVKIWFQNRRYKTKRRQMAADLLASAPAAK"}, "NKX3-2 [6]": {"biological_target": "NKX3-2 (Homo sapiens, UniProt P78367 192-278)", "sequence (P78367 192-278)": "as the sequence (P78367 192-278 P234S) above, with S43P counted along it"}, "PAX4 [7]": {"biological_target": "T5, PAX4 (Homo sapiens, UniProt O43316 9-242, R227W)", "T5 sequence": "T3 sequence with Q192R, R219W"}, "PITX2": {"biological_target": "PITX2 (Homo sapiens, UniProt Q99697 72-157)"}},
  "note": "Changes are numbered by the printed parent chain.",
  "data": [
    {"sequence": "GGCACAGA", "values": [
      {"measurement": "binding signal", "setting": "NKX2-6 [1]", "result": "9.3 upbm affinity estimate (log intensity, higher = more binding, comparable within an allelic series)"},
      {"measurement": "binding signal", "setting": "NKX2-6 [2]", "result": "9.37 upbm affinity estimate (log intensity, higher = more binding, comparable within an allelic series)"}
    ]},
    {"sequence": "ACGCATCC", "values": [
      {"measurement": "binding signal", "setting": "NKX2-6 [1]", "result": "9.51 upbm affinity estimate (log intensity, higher = more binding, comparable within an allelic series)"},
      {"measurement": "binding signal", "setting": "NKX2-6 [2]", "result": "9.35 upbm affinity estimate (log intensity, higher = more binding, comparable within an allelic series)"}
    ]},
    {"sequence": "AGACGGCC", "values": [
      {"measurement": "binding signal", "setting": "NKX2-6 [1]", "result": "9.28 upbm affinity estimate (log intensity, higher = more binding, comparable within an allelic series)"},
      {"measurement": "binding signal", "setting": "NKX2-6 [2]", "result": "9.16 upbm affinity estimate (log intensity, higher = more binding, comparable within an allelic series)"}
    ]},
    {"sequence": "CCAAGGCA", "values": [
      {"measurement": "binding signal", "setting": "NKX2-6 [1]", "result": "9.52 upbm affinity estimate (log intensity, higher = more binding, comparable within an allelic series)"},
      {"measurement": "binding signal", "setting": "NKX2-6 [2]", "result": "9.42 upbm affinity estimate (log intensity, higher = more binding, comparable within an allelic series)"}
    ]},
    {"sequence": "ACGGGACT", "values": [
      {"measurement": "binding signal", "setting": "NKX2-6 [1]", "result": "9.76 upbm affinity estimate (log intensity, higher = more binding, comparable within an allelic series)"},
      {"measurement": "binding signal", "setting": "NKX2-6 [2]", "result": "9.42 upbm affinity estimate (log intensity, higher = more binding, comparable within an allelic series)"}
    ]},
    {"sequence": "CAGACTAG", "values": [
      {"measurement": "binding signal", "setting": "NKX2-6 [1]", "result": "9.38 upbm affinity estimate (log intensity, higher = more binding, comparable within an allelic series)"},
      {"measurement": "binding signal", "setting": "NKX2-6 [2]", "result": "9.36 upbm affinity estimate (log intensity, higher = more binding, comparable within an allelic series)"}
    ]},
    {"sequence": "AGCTGCAG", "values": [
      {"measurement": "binding signal", "setting": "NKX2-6 [1]", "result": "9.32 upbm affinity estimate (log intensity, higher = more binding, comparable within an allelic series)"},
      {"measurement": "binding signal", "setting": "NKX2-6 [2]", "result": "9.44 upbm affinity estimate (log intensity, higher = more binding, comparable within an allelic series)"}
    ]},
    {"sequence": "GAAGAGCA", "values": [
      {"measurement": "binding signal", "setting": "NKX2-6 [1]", "result": "11.4 upbm affinity estimate (log intensity, higher = more binding, comparable within an allelic series)"},
      {"measurement": "binding signal", "setting": "NKX2-6 [2]", "result": "9.71 upbm affinity estimate (log intensity, higher = more binding, comparable within an allelic series)"}
    ]},
    {"sequence": "ATCTTCAC", "values": [
      {"measurement": "binding signal", "setting": "NKX2-6 [1]", "result": "11.1 upbm affinity estimate (log intensity, higher = more binding, comparable within an allelic series)"},
      {"measurement": "binding signal", "setting": "NKX2-6 [2]", "result": "9.83 upbm affinity estimate (log intensity, higher = more binding, comparable within an allelic series)"}
    ]},
    {"sequence": "TCAACTCA", "values": [
      {"measurement": "binding signal", "setting": "NKX2-6 [1]", "result": "11.4 upbm affinity estimate (log intensity, higher = more binding, comparable within an allelic series)"},
      {"measurement": "binding signal", "setting": "NKX2-6 [2]", "result": "9.78 upbm affinity estimate (log intensity, higher = more binding, comparable within an allelic series)"}
    ]},
    {"sequence": "CCGCGCGG", "values": [
      {"measurement": "binding signal", "setting": "NKX2-6 [1]", "result": "9.66 upbm affinity estimate (log intensity, higher = more binding, comparable within an allelic series)"},
      {"measurement": "binding signal", "setting": "NKX2-6 [2]", "result": "9.56 upbm affinity estimate (log intensity, higher = more binding, comparable within an allelic series)"}
    ]},
    {"sequence": "AGGGACGA", "values": [
      {"measurement": "binding signal", "setting": "NKX2-6 [1]", "result": "9.37 upbm affinity estimate (log intensity, higher = more binding, comparable within an allelic series)"},
      {"measurement": "binding signal", "setting": "NKX2-6 [2]", "result": "9.28 upbm affinity estimate (log intensity, higher = more binding, comparable within an allelic series)"}
    ]},
    {"sequence": "CACTCTGG", "values": [
      {"measurement": "binding signal", "setting": "NKX2-6 [1]", "result": "11.6 upbm affinity estimate (log intensity, higher = more binding, comparable within an allelic series)"},
      {"measurement": "binding signal", "setting": "NKX2-6 [2]", "result": "9.66 upbm affinity estimate (log intensity, higher = more binding, comparable within an allelic series)"}
    ]},
    {"sequence": "CGTCGGAC", "values": [
      {"measurement": "binding signal", "setting": "NKX2-6 [1]", "result": "9.07 upbm affinity estimate (log intensity, higher = more binding, comparable within an allelic series)"},
      {"measurement": "binding signal", "setting": "NKX2-6 [2]", "result": "9.37 upbm affinity estimate (log intensity, higher = more binding, comparable within an allelic series)"}
    ]},
    {"sequence": "GTAAATTA", "values": [
      {"measurement": "binding signal", "setting": "PAX4 [3]", "result": "11.9 upbm affinity estimate (log intensity, higher = more binding, comparable within an allelic series)"},
      {"measurement": "binding signal", "setting": "PAX4 [4]", "result": "11 upbm affinity estimate (log intensity, higher = more binding, comparable within an allelic series)"}
    ]},
    {"sequence": "CCGGGAAC", "values": [
      {"measurement": "binding signal", "setting": "NKX2-6 [1]", "result": "9.33 upbm affinity estimate (log intensity, higher = more binding, comparable within an allelic series)"},
      {"measurement": "binding signal", "setting": "NKX2-6 [2]", "result": "9.31 upbm affinity estimate (log intensity, higher = more binding, comparable within an allelic series)"},
      {"measurement": "binding signal", "setting": "NKX3-2 [5]", "result": "10.5 upbm affinity estimate (log intensity, higher = more binding, comparable within an allelic series)"},
      {"measurement": "binding signal", "setting": "NKX3-2 [6]", "result": "10.5 upbm affinity estimate (log intensity, higher = more binding, comparable within an allelic series)"}
    ]},
    {"sequence": "CAGACGGG", "values": [
      {"measurement": "binding signal", "setting": "NKX2-6 [1]", "result": "9.56 upbm affinity estimate (log intensity, higher = more binding, comparable within an allelic series)"},
      {"measurement": "binding signal", "setting": "NKX2-6 [2]", "result": "9.37 upbm affinity estimate (log intensity, higher = more binding, comparable within an allelic series)"}
    ]},
    {"sequence": "AACACGCC", "values": [
      {"measurement": "binding signal", "setting": "NKX2-6 [1]", "result": "9.5 upbm affinity estimate (log intensity, higher = more binding, comparable within an allelic series)"},
      {"measurement": "binding signal", "setting": "NKX2-6 [2]", "result": "9.31 upbm affinity estimate (log intensity, higher = more binding, comparable within an allelic series)"}
    ]},
    {"sequence": "CCCAAGGC", "values": [
      {"measurement": "binding signal", "setting": "NKX2-6 [1]", "result": "9.12 upbm affinity estimate (log intensity, higher = more binding, comparable within an allelic series)"},
      {"measurement": "binding signal", "setting": "NKX2-6 [2]", "result": "9.27 upbm affinity estimate (log intensity, higher = more binding, comparable within an allelic series)"}
    ]},
    {"sequence": "CGTCTGGC", "values": [
      {"measurement": "binding signal", "setting": "NKX2-6 [1]", "result": "9.46 upbm affinity estimate (log intensity, higher = more binding, comparable within an allelic series)"},
      {"measurement": "binding signal", "setting": "NKX2-6 [2]", "result": "9.41 upbm affinity estimate (log intensity, higher = more binding, comparable within an allelic series)"}
    ]},
    {"sequence": "CAGGGACG", "values": [
      {"measurement": "binding signal", "setting": "NKX2-6 [1]", "result": "9.36 upbm affinity estimate (log intensity, higher = more binding, comparable within an allelic series)"},
      {"measurement": "binding signal", "setting": "NKX2-6 [2]", "result": "9.43 upbm affinity estimate (log intensity, higher = more binding, comparable within an allelic series)"}
    ]},
    {"sequence": "CGGTGGCC", "values": [
      {"measurement": "binding signal", "setting": "NKX2-6 [1]", "result": "9.03 upbm affinity estimate (log intensity, higher = more binding, comparable within an allelic series)"},
      {"measurement": "binding signal", "setting": "NKX2-6 [2]", "result": "9.22 upbm affinity estimate (log intensity, higher = more binding, comparable within an allelic series)"}
    ]},
    {"sequence": "CGCGGACG", "values": [
      {"measurement": "binding signal", "setting": "NKX2-6 [1]", "result": "9.09 upbm affinity estimate (log intensity, higher = more binding, comparable within an allelic series)"},
      {"measurement": "binding signal", "setting": "NKX2-6 [2]", "result": "9.22 upbm affinity estimate (log intensity, higher = more binding, comparable within an allelic series)"}
    ]},
    {"sequence": "CAGCTCAG", "values": [
      {"measurement": "binding signal", "setting": "NKX2-6 [1]", "result": "9.47 upbm affinity estimate (log intensity, higher = more binding, comparable within an allelic series)"},
      {"measurement": "binding signal", "setting": "NKX2-6 [2]", "result": "9.39 upbm affinity estimate (log intensity, higher = more binding, comparable within an allelic series)"}
    ]},
    {"sequence": "AAATTAGA", "values": [
      {"measurement": "binding signal", "setting": "PAX4 [3]", "result": "11.9 upbm affinity estimate (log intensity, higher = more binding, comparable within an allelic series)"},
      {"measurement": "binding signal", "setting": "PAX4 [7]", "result": "10.9 upbm affinity estimate (log intensity, higher = more binding, comparable within an allelic series)"}
    ]},
    {"sequence": "CACTCGCA", "values": [
      {"measurement": "binding signal", "setting": "PITX2", "result": "8.08 upbm affinity estimate (log intensity, higher = more binding, comparable within an allelic series)"}
    ]},
    {"sequence": "AAAGAGGG", "values": [
      {"measurement": "binding signal", "setting": "NKX2-6 [1]", "result": "11.6 upbm affinity estimate (log intensity, higher = more binding, comparable within an allelic series)"},
      {"measurement": "binding signal", "setting": "NKX2-6 [2]", "result": "9.79 upbm affinity estimate (log intensity, higher = more binding, comparable within an allelic series)"}
    ]},
    {"sequence": "AGACGCTG", "values": [
      {"measurement": "binding signal", "setting": "NKX2-6 [1]", "result": "9.21 upbm affinity estimate (log intensity, higher = more binding, comparable within an allelic series)"},
      {"measurement": "binding signal", "setting": "NKX2-6 [2]", "result": "9.48 upbm affinity estimate (log intensity, higher = more binding, comparable within an allelic series)"}
    ]},
    {"sequence": "GCAGTCCC", "values": [
      {"measurement": "binding signal", "setting": "NKX2-6 [1]", "result": "9.36 upbm affinity estimate (log intensity, higher = more binding, comparable within an allelic series)"},
      {"measurement": "binding signal", "setting": "NKX2-6 [2]", "result": "9.32 upbm affinity estimate (log intensity, higher = more binding, comparable within an allelic series)"}
    ]},
    {"sequence": "ATCCCAGG", "values": [
      {"measurement": "binding signal", "setting": "NKX2-6 [1]", "result": "9.47 upbm affinity estimate (log intensity, higher = more binding, comparable within an allelic series)"},
      {"measurement": "binding signal", "setting": "NKX2-6 [2]", "result": "9.43 upbm affinity estimate (log intensity, higher = more binding, comparable within an allelic series)"}
    ]}
  ]
}
